Where “and” joins values, the source holds several entries; their conditions need not be identical. Equal values may be shown once. Results filed as inconclusive are left out. Calls of active or inactive are those of the source. Unless noted, calls come from the whole dose curve; as a rule, active = well fitted curve in the direction sought with a large enough effect; inconclusive = small, poorly fitted or top-dose-only effect, or another doubt; inactive = no such curve, though single readings can be large; an effect the other way counts as inactive or inconclusive.
Experiments:
[1] = Cell Viability - BJ (AID 421; calls by dose curve;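 note: potency is the fitted concentration of half-maximal effect; cells exposed to compound for 40 hours at 37 °C before readout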); details: BJ fibroblast viability, qHTS
Summary of the method: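 Quantitative HTS: ATP depletion in BJ cells after 40 hr compound exposure in complete culture medium, detected with CellTiter-Glo; AC50 from standard Hill fits.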

[2] = Cellular Toxicity (caspase-3) HUV-EC-C (AID 656); details: HUV-EC-C cells, caspase-3 activation (apoptosis), vehicle = 0, 100 µM tamoxifen = 100%; series mostly up to 92.2 µM
Summary of the method: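 Luminescent Caspase-Glo 3/7 readout after 16 h, 37 °C compound exposure of HUV-EC-C endothelial cells, 1000 per well, complete medium. AC50 derived by Hill fitting, with DMSO as baseline and 100 uM tamoxifen as full activation.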

[3] = Cellular Toxicity (caspase-3) MRC-5 (AID 659); details: MRC-5 cells, luminescence, normalized: DMSO 0%, 10 µM staurosporine 100%; series mostly up to 91.7 µM
Summary of the method: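 Concentration-dependent caspase 3/7 activation is measured in human normal lung fibroblasts (MRC-5) following 16-hour treatment. AC50 values come from standard Hill-equation modeling of luminescence normalized to DMSO and 10 uM staurosporine.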

[4] = Cellular Toxicity (caspase-3) Mesangial (AID 660); details: mesangial cells, normalized: DMSO 0%, 100 µM tamoxifen 100%; series mostly up to 91.7 µM;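 note: combined caspase 3 and 7 activity read by Caspase-Glo luminescence; cells exposed to compound for 16 h before the caspase read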
Summary of the method: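 Mesangial cells, 1000/well, 5 h settle at 37 °C; compound 16 h, 37 °C; Caspase-Glo 3/7 reagent 20 min RT; luminescence. Norm.: DMSO = 0%, tamoxifen 100 uM = 100%. AC50, Hill fit.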

[5] = Cellular Toxicity (caspase-3) SK-N-SH (AID 661); details: SK-N-SH caspase-3 activation, qHTS; series mostly up to 91.7 µM
Summary of the method: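 Human neuroblastoma SK-N-SH, 1500 cells/well, 5 hr pre-incubation, then compound 16 hr, 37 °C. Caspase-Glo 3/7 reagent, 1 hr RT, luminescence. Norm. to DMSO/10 uM staurosporine; Hill-fit AC50.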

[6] = Cellular Toxicity (caspase-3) Hek293 (AID 664); details: HEK293 caspase-3 activation, DMSO = 0%, 100 µM tamoxifen = 100%; at 92.2 µM (top of the series);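 note: cells exposed to compound for 16 h at 37 °C before readout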
Summary of the method: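 Cells plated, 5 hr at 37 °C; compounds added; 16 hr at 37 °C; Caspase-Glo 3/7 reagent, 20 min RT; luminescence read. Activation expressed relative to DMSO and 100 uM tamoxifen, AC50 by Hill model.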

[7] = Cellular Toxicity (caspase-3) NIH 3T3 (AID 666); details: NIH 3T3 caspase-3 activation, apoptosis/toxicity; series mostly up to 92.2 µM;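 note: caspase signal read after 16 h compound exposure; 0% = DMSO basal and 100% = 100 µM tamoxifen stimulation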
Summary of the method: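 Luminescence from aminoluciferin released by caspase-3/7 cleavage of a peptide substrate served as read-out. Mouse fibroblast NIH 3T3 cells were exposed to compounds over a concentration range for 16 hours, and AC50 values came from standard Hill modelling.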

[8] = molecular target: Cytochrome P450 3A4 (Homo sapiens) (UniProt P08684); test: qHTS Assay for Inhibitors and Substrates of Cytochrome P450 3A4 (AID 884); details: recombinant CYP3A4, Luciferin-PPXE luminescence; series mostly up to 57.1 µM; note: % is set by controls: 0 for no effect and ±100 for the full control effect; nearly all actives have a fitted effect of over 50% in size
Summary of the method: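 20 nM human CYP3A4 with 25 uM Luciferin-PPXE (at KM) in 200 mM KPO4, preincubated 10 min with compound; NADPH regeneration started a 60 min RT reaction. Luciferin detected by luminescence, normalized to 57 uM ketoconazole as full inhibition.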

[9] = MultiTox-Fluor Cytotoxicity Assay - LYMP1-001 - Dead Cells (AID 946); details: LYMP1-001 lymphoblastoid cells, dead-cell protease fluorescence; series mostly up to 92.2 µM;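 note: 0% = DMSO and 100% = tetraoctylammonium bromide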
Summary of the method: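 In this qHTS, 15 uM tetraoctylammonium bromide defined 100% and DMSO defined basal activity. Lymphoblastoid cells (LYMP1-001, 2500 per well) received compound for 16 hr at 37 C before a fluorogenic dead-cell substrate readout at 485/520 nm.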

[10] = Cell Viability - LYMP1-002 - Assay at 16 hr (AID 948); details: LYMP1-002 lymphoblastoid cell viability; series mostly up to 92.2 µM;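 note: 0% = DMSO alone and full effect = 92 µM tetraoctylammonium bromide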
Summary of the method: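 ATP luminescence (CellTiter-Glo) was measured after 16 hr compound exposure at 37 C of 2500 lymphoblastoid LYMP1-002 cells per well. Concentration-response curves were fitted with the Hill equation to give AC50.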

[11] = MultiTox-Fluor Cytotoxicity Assay - LYMP1-003 - Live Cells (AID 962); details: LYMP1-003 lymphoblastoid cells, MultiTox-Fluor live-cell protease fluorescence; series mostly up to 92.2 µM;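 note: cells exposed to compound for 16 hours at 37 °C; 0% = DMSO only and full loss = 92 µM tetraoctylammonium bromide; cytotoxic hits lower the live-cell protease signal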
Summary of the method: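 qHTS, 1536-well; 2500 cells/well LYMP1-003; 5 hr 37 C settle; cpd 16 hr 37 C; MultiTox-Fluor reagent 60 min RT; live-cell protease fluor. 405/510; Hill-fit AC50; tetraoctylammonium bromide pos. ctrl.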

[12] = Cell Viability - LYMP2-003 (AID 965); details: LYMP2-003 lymphoblastoid cell viability; series mostly up to 92.2 µM;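 note: cells exposed to compounds for 24 h before reading; 0% = DMSO only and full effect = 92 µM tetraoctylammonium bromide; nearly all actives have a fitted effect of over 50% in size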
Summary of the method: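 CellTiter-Glo luminescence quantified ATP loss after 24 h compound treatment of LYMP2-003 lymphoblastoid cells at 37 C. Titration series were fitted with the standard Hill equation to give AC50.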

[13] = Cell Viability - LYMP2-026 (AID 989); details: LYMP2-026 lymphoblastoid cell viability, qHTS; series mostly up to 92.2 µM; note: % is set by controls: 0 for no effect and ±100 for the full control effect; nearly all actives have a fitted effect of over 50% in size
Summary of the method: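 Luminescent ATP signal (CellTiter-Glo, 30 min room temperature) measures viable lymphoblastoid cells after 24 hr compound treatment at 37 C. Decreased ATP reflects acute toxicity; AC50 values come from Hill-equation modeling.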

[14] = Cell Viability - LYMP1-002 - Assay at 40 hr (AID 994); details: LYMP1-002 lymphoblastoid cell viability; series mostly up to 92.2 µM;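 note: 0% = DMSO only and full inhibition = 92 µM tetraoctylammonium bromide; nearly all actives have a fitted effect of over 60% in size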
Summary of the method: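 Luminescent ATP signal served as the viability readout, with decreases taken as toxicity. Cells were treated with compounds across a concentration range for 40 hours at 37 C, and AC50 values came from standard Hill modeling.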

[15] = qHTS Assay for Identification of Small Molecule Inducers of Hypoxia Response (AID 2120; active = well fitted curve in the direction sought with a large enough effect in the signal ratio, with a control signal flat, not every such curve was filed as active; the % refers to the signal ratio; note: 0% is about no effect); details: hypoxia response reporter cells, beta-lactamase ratio readout; series mostly up to 104 µM
Summary of the method: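 ME-180 HRE-bla cells plated in Opti-MEM/0.5% dialyzed FBS, rested 4-5 h, then dosed with compound titrations by pin tool. After 17 h at 37 degrees C, CCF4 dye loaded 2.5 h at RT; 460/530 nm ratio gave %Activity and AC50.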

[16] = qHTS assay for environmental chemicals that activate the Aryl hydrocarbon Receptor (AhR) signaling pathway (AID 651777); details: 1A2-DRE human hepatoma cells, luciferase, 24 h; activation: active compounds read high; note: % of control where 0% means no effect; nearly all actives have a fitted effect of over 15% in size
Summary of the method: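 Luminescence (One-Glo, 30 min, room temperature) reports AhR-driven luciferase in stably transfected human hepatoma cells bearing DRE and CYP1A2 promoter. Cells (1,200/well) were treated with compound for 24 hr at 37 C in qHTS format.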

[17] = molecular target: Peroxisome proliferator-activated receptor alpha (Homo sapiens) (UniProt Q07869); test: qHTS assay for small molecule agonists of the peroxisome proliferator-activated receptor alpha (PPARalpha) signaling pathway (AID 651778); details: PathHunter PPARalpha complementation, chemiluminescence, 6 h; active compounds read high; note: % of control where 0% means no effect
Summary of the method: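 Chemiluminescence from complemented enzyme reported PPARalpha activation in cells after 6 hr of compound treatment at 37 C. The detection reagent was incubated for 60 min at room temperature, and compounds were scored as agonists.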

[18] = qHTS assay for small molecule agonists of the antioxidant response element (ARE) signaling pathway measured by Nrf2-dependant transcriptional activity - cell viability counter screen (AID 720653; active = well fitted curve in the direction sought with a large enough effect in the repeat runs; an effect the other way counts as inactive or inconclusive; note: % is set by controls: 0 for no effect and ±100 for the full control effect); details: ARE-bla HepG2 viability, CellTiter-Glo ATP luminescence, 16 h; active compounds read low
Summary of the method: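 Cytotoxicity counter screen: intracellular ATP quantified by CellTiter-Glo luminescence in the same ARE-bla HepG2 plates, after 16 h compound exposure and a 2 h beta-lactamase substrate step.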

[19] = qHTS assay for cell viability of the p53RE-bla HCT-116 cell line (AID 743292); details: p53RE-bla HCT-116 viability, ATP luminescence, 16 h; series mostly up to 95 µM; note: % is set by controls: 0 for no effect and ±100 for the full control effect; nearly all actives have a fitted effect of over 55% in size
Summary of the method: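 ATP-based luminescent viability (CellTiter-Glo, 30 min RT) after 16 h compound treatment at 37 C of p53RE-bla HCT-116 cells, seeded at 4,000 cells/well and rested 5 h before dosing.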

Chain of Peroxisome proliferator-activated receptor alpha (Homo sapiens) (Q07869 whole entry, looked up): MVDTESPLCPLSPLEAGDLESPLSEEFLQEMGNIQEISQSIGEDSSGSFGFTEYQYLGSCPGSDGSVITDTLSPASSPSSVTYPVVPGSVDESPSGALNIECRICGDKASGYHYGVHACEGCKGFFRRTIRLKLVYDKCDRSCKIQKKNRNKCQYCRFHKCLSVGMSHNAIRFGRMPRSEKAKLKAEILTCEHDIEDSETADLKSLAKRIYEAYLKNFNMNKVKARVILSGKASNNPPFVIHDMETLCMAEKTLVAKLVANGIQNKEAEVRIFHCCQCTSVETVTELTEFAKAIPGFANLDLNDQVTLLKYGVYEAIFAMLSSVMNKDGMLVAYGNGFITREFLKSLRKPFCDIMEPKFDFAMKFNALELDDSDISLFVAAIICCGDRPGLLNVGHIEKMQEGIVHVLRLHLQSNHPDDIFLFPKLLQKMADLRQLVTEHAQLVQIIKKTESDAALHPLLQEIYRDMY
Chain of Cytochrome P450 3A4 (Homo sapiens) (P08684 whole entry, looked up): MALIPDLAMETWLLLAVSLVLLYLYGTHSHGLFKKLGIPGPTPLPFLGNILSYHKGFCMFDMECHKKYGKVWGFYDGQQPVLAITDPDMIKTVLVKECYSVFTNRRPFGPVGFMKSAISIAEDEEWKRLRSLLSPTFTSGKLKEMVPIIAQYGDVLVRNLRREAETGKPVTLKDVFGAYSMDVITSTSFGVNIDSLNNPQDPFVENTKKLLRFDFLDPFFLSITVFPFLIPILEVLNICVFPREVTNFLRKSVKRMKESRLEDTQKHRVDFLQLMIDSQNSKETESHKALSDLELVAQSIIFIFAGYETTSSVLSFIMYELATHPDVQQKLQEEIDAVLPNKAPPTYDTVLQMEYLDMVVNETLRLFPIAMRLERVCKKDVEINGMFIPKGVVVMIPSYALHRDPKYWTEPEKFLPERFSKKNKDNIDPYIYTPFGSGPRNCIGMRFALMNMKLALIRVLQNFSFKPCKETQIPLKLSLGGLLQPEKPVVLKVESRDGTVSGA

c1ccc(OCC2CO2)cc1 (stereo not given)
inactive: Potency [1] > 92 µM | outcome [2] | outcome [3] | outcome [4] | Potency [5] | caspase-3 activation [6] 0.633% | Potency [7] | Potency [8] | outcome [9] | outcome [10] | outcome [11] | Potency [12] | Potency [13] | Potency [14] | Potency [15] | activation [16] 0.197% | max response [17] -5.02% | max response [18] 0.104% | Potency [19]

Nc1ccccc1-c1ccccc1
inactive: Potency [1] > 92 µM | outcome [2] | outcome [3] | outcome [4] | Potency [5] | caspase-3 activation [6] 1.72% | Potency [7] | Potency [8] | outcome [9] | outcome [10] | outcome [11] | Potency [12] | Potency [13] | Potency [14] | Potency [15] | activation [16] -0.114% | max response [17] -2.98% | max response [18] -2.88% | Potency [19]

O=C(Cc1ccccc1)OCc1ccccc1
inactive: Potency [1] > 92 µM | outcome [2] | outcome [3] | outcome [4] | Potency [5] | caspase-3 activation [6] 2.6% | Potency [7] | Potency [8] | outcome [9] | outcome [10] | outcome [11] | Potency [12] | Potency [13] | Potency [14] | Potency [15] | max response [17] 0.258% | max response [18] -10.2% | Potency [19]

COC(=O)Nc1nc2ccccc2[nH]1
inactive: Potency [1] > 92 µM | outcome [2] | outcome [3] | outcome [4] | Potency [5] | caspase-3 activation [6] -4.59% | Potency [7] | outcome [10] | outcome [11] | Potency [12] | Potency [13] | Potency [15] | activation [16] 7.05% | max response [17] -5.67% and 0.607% | max response [18] 0.0482% and -1.74% | Potency [19]

C=CCO
inactive: Potency [1] > 92 µM | outcome [2] | outcome [3] | outcome [4] | Potency [5] | caspase-3 activation [6] 0.437% | Potency [7] | Potency [8] | outcome [9] | outcome [10] | outcome [11] | Potency [12] | Potency [13] | Potency [14] | Potency [15] | activation [16] -0.568% | max response [17] -7.9% | max response [18] 1.93% | Potency [19]

ClCCCCl
inactive: Potency [1] > 92 µM | outcome [2] | outcome [3] | outcome [4] | Potency [5] | caspase-3 activation [6] -1.63% | Potency [7] | Potency [8] | outcome [9] | outcome [10] | outcome [11] | Potency [12] | Potency [13] | Potency [14] | Potency [15] | activation [16] -1.95% | max response [17] -2.57% | max response [18] 1.55% | Potency [19]
